Data taken from PubChem BioAssay AID1159580 (chemical genetic matrix, 2015).
Hit rate of the full screen: of about 5,500 compounds, about 2,000 (36%) were called active. Another 18% or so got no clear call; they are omitted. No stated cut-off is given here; in the data, active means normalized growth mostly below about 0.91 (no sharp cut-off); inconclusive means no clear call, values can overlap the other calls; inactive means mostly above about 0.92. The list shows a part of the results.

Assay: chemical genetic growth profiling, strain panel (AID 1159580);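 further: tested at 20 µM; growth read once vehicle control cultures reached saturation at 30 °C; 1 = growth at the plate median or of vehicle wells; lower values mean less growth of the strain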
Details: growth OD
[1] = S. cerevisiae deletion strains, locus YCL061C, strain MRC1, hits give low values
[2] = S. cerevisiae deletion strains, locus YHR030C, strain SLT2, hits give low values
[3] = S. cerevisiae deletion strains, locus YJL187C, strain SWE1, hits give low values

Measured: normalized growth

COc1cc(O)c(C(=O)/C=C/c2ccc(OC)c(O)c2)c(OC)c1
inactive: S. cerevisiae deletion strains, locus YAL021C, strain ccr4, hits give low values 0.994 | S. cerevisiae deletion strains, locus YAL030W, strain snc1, hits give low values 0.961 | S. cerevisiae deletion strains, locus YBL061C, strain skt5, hits give low values 0.939 | S. cerevisiae deletion strains, locus YBR171W, strain sec66, hits give low values 0.993 | S. cerevisiae deletion strains, locus YBR231C, strain swc5, hits give low values 0.925 | S. cerevisiae deletion strains, locus YBR279W, strain paf1, hits give low values 0.965 | S. cerevisiae deletion strains, locus YCL011C, strain gbp2, hits give low values 0.91 | S. cerevisiae deletion strains, locus YCL016C, strain dcc1, hits give low values 0.971 | [1] 0.954 | S. cerevisiae deletion strains, locus YCL069W, strain vba3, hits give low values 0.946 | S. cerevisiae deletion strains, locus YCR088W, strain abp1, hits give low values 0.995 | S. cerevisiae deletion strains, locus YDL005C, strain med2, hits give low values 1.01 | S. cerevisiae deletion strains, locus YDL040C, strain nat1, hits give low values 1.01 | S. cerevisiae deletion strains, locus YDR001C, strain nth1, hits give low values 0.992 | S. cerevisiae deletion strains, locus YDR069C, strain doa4, hits give low values 1.06 | S. cerevisiae deletion strains, locus YDR137W, strain rgp1, hits give low values 0.912 | S. cerevisiae deletion strains, locus YDR159W, strain sac3, hits give low values 0.929 | S. cerevisiae deletion strains, locus YDR297W, strain sur2, hits give low values 1.01 | S. cerevisiae deletion strains, locus YDR334W, strain swr1, hits give low values 0.983 | S. cerevisiae deletion strains, locus YDR335W, strain msn5, hits give low values 0.935 | S. cerevisiae deletion strains, locus YEL003W, strain gim4, hits give low values 0.927 | S. cerevisiae deletion strains, locus YEL037C, strain rad23, hits give low values 0.988 | S. cerevisiae deletion strains, locus YEL061C, strain CIN8 (second series), hits give low values 0.918 | S. cerevisiae deletion strains, locus YER015W, strain faa2, hits give low values 0.956 | S. cerevisiae deletion strains, locus YER016W, strain bim1, hits give low values 1.02 | S. cerevisiae deletion strains, locus YER111C, strain swi4, hits give low values 0.98 | S. cerevisiae deletion strains, locus YFR010W, strain ubp6, hits give low values 0.959 | S. cerevisiae deletion strains, locus YGL167C, strain pmr1, hits give low values 1.02 | S. cerevisiae deletion strains, locus YGL173C, strain kem1, hits give low values 0.939 | S. cerevisiae deletion strains, locus YGL227W, strain vid30, hits give low values 0.96 | S. cerevisiae deletion strains, locus YGL240W, strain doc1, hits give low values 0.946 | S. cerevisiae deletion strains, locus YHR013C, strain ard1, hits give low values 1.02 | S. cerevisiae deletion strains, locus YHR027C, strain rpn1, hits give low values 0.987 | [2] 0.922 | S. cerevisiae deletion strains, locus YHR079C, strain IRE1, hits give low values 0.943 | S. cerevisiae deletion strains, locus YJL092W, strain hpr5, hits give low values 0.957 | S. cerevisiae deletion strains, locus YJL095W, strain BCK1, hits give low values 0.941 | S. cerevisiae deletion strains, locus YJL115W, strain asf1, hits give low values 1 | S. cerevisiae deletion strains, locus YJL154C, strain vps35, hits give low values 1.02 | S. cerevisiae deletion strains, locus YJR066W, strain TOR1, hits give low values 0.897 | S. cerevisiae deletion strains, locus YKR026C, strain gcn3, hits give low values 0.992 | S. cerevisiae deletion strains, locus YKR091W, strain srl3, hits give low values 1.01 | S. cerevisiae deletion strains, locus YLL041C, strain sdh2, hits give low values 1.01 | S. cerevisiae deletion strains, locus YLR113W, strain HOG1, hits give low values 0.982 | S. cerevisiae deletion strains, locus YLR342W, strain FKS1, hits give low values 1 | S. cerevisiae deletion strains, locus YLR357W, strain rsc2, hits give low values 0.933 | S. cerevisiae deletion strains, locus YLR370C, strain arc18, hits give low values 0.944 | S. cerevisiae deletion strains, locus YLR384C, strain iki3, hits give low values 1.03 | S. cerevisiae deletion strains, locus YMR125W, strain sto1, hits give low values 0.9 | S. cerevisiae deletion strains, locus YMR129W, hits give low values 0.992 | S. cerevisiae deletion strains, locus YMR231W, strain pep5, hits give low values 0.98 | S. cerevisiae deletion strains, locus YNL183C, strain NPR1, hits give low values 0.958 | S. cerevisiae deletion strains, locus YNL209W, strain ssb2, hits give low values 1.01 | S. cerevisiae deletion strains, locus YNL248C, strain rpa49, hits give low values 0.909 | S. cerevisiae deletion strains, locus YNL322C, strain KRE1 (second series), hits give low values 0.997 | S. cerevisiae deletion strains, locus YNR049C, strain mso1, hits give low values 0.997 | S. cerevisiae deletion strains, locus YOR001W, strain rrp6, hits give low values 0.905 | S. cerevisiae deletion strains, locus YOR080W, strain dia2, hits give low values 1.01 | S. cerevisiae deletion strains, locus YOR231W, strain MKK1, hits give low values 0.931 | S. cerevisiae deletion strains, locus YOR265W, strain rbl2, hits give low values 0.988 | S. cerevisiae deletion strains, locus YOR270C, strain vph1, hits give low values 0.833 | S. cerevisiae deletion strains, locus YPL106C, strain sse1, hits give low values 0.929 | S. cerevisiae deletion strains, locus YPL240C, strain hsp82, hits give low values 0.976 | S. cerevisiae deletion strains, locus YPL256C, strain CLN2, hits give low values 0.942
active: S. cerevisiae deletion strains, locus YAL026C, strain drs2, hits give low values 0.906 | S. cerevisiae deletion strains, locus YBR009C, strain hhf1, hits give low values 0.846 | S. cerevisiae deletion strains, locus YBR023C, strain chs3, hits give low values 0.912 | S. cerevisiae deletion strains, locus YDR195W, strain ref2 1.17 [resistant] | S. cerevisiae deletion strains, locus YDR392W, strain spt3, hits give low values 0.413 | S. cerevisiae deletion strains, locus YER155C, strain BEM2 (second series), hits give low values 0.765 | S. cerevisiae deletion strains, locus YGL253W, strain hxk2, hits give low values 0.806 | S. cerevisiae deletion strains, locus YHR142W, strain chs7, hits give low values 0.712 | S. cerevisiae deletion strains, locus YJL095W, strain BCK1 (second series), hits give low values 0.86 | S. cerevisiae deletion strains, locus YJL129C, strain trk1, hits give low values 0.852 | S. cerevisiae deletion strains, locus YJL164C, strain tpk1, hits give low values 0.842 | S. cerevisiae deletion strains, locus YJL166W, strain qcr8, hits give low values 0.799 | [3] 0.914 | S. cerevisiae deletion strains, locus YKL160W, strain elf1, hits give low values 0.893 | S. cerevisiae deletion strains, locus YLL001W, strain dnm1, hits give low values 0.891 | S. cerevisiae deletion strains, locus YLL026W, hits give low values 0.857 | S. cerevisiae deletion strains, locus YLR027C, strain aat2, hits give low values 0.841 | S. cerevisiae deletion strains, locus YLR221C, strain rsa3, hits give low values 0.79 | S. cerevisiae deletion strains, locus YLR258W, strain gsy2, hits give low values 0.903 | S. cerevisiae deletion strains, locus YLR262C, strain YPT6 (second series), hits give low values 0.752 | S. cerevisiae deletion strains, locus YLR320W, strain mms22, hits give low values 0.793 | S. cerevisiae deletion strains, locus YML120C, strain ndi1, hits give low values 0.828 | S. cerevisiae deletion strains, locus YMR058W, strain fet3, hits give low values 0.847 | S. cerevisiae deletion strains, locus YMR205C, strain PFK2, hits give low values 0.845 | S. cerevisiae deletion strains, locus YNL071W, strain lat1, hits give low values 0.566 | S. cerevisiae deletion strains, locus YOR070C, strain gyp1, hits give low values 0.895 | S. cerevisiae deletion strains, locus YOR083W, strain WHI5, hits give low values 0.859 | S. cerevisiae deletion strains, locus YOR106W, strain vam3, hits give low values 0.822 | S. cerevisiae deletion strains, locus YOR290C, strain snf2, hits give low values 0.751 | S. cerevisiae deletion strains, locus YPL051W, strain arl3, hits give low values 0.856 | S. cerevisiae deletion strains, locus YPL078C, strain atp4, hits give low values 0.796

COc1cc(/C=C2\NC(=O)NC2=O)ccc1O
inactive: S. cerevisiae deletion strains, locus YAL013W, strain DEP1, hits give low values 1 | S. cerevisiae deletion strains, locus YBR229C, strain ROT2, hits give low values 0.965 | [1] 1 | S. cerevisiae deletion strains, locus YDL101C, strain DUN1, hits give low values 0.982 | S. cerevisiae deletion strains, locus YDR150W, strain NUM1, hits give low values 0.963 | S. cerevisiae deletion strains, locus YEL061C, strain CIN8, hits give low values 0.956 | S. cerevisiae deletion strains, locus YGR078C, strain PAC10, hits give low values 0.977 | [2] 0.873 | S. cerevisiae deletion strains, locus YHR087W, strain rtc3, hits give low values 1.04 | [3] 0.982 | S. cerevisiae deletion strains, locus YJR043C, strain POL32, hits give low values 0.997 | S. cerevisiae deletion strains, locus YJR075W, strain HOC1, hits give low values 0.976 | S. cerevisiae deletion strains, locus YKL190W, strain CNB1, hits give low values 0.986 | S. cerevisiae deletion strains, locus YLR039C, strain RIC1, hits give low values 0.918 | S. cerevisiae deletion strains, locus YLR058C, strain SHM2 (second series), hits give low values 0.98 | S. cerevisiae deletion strains, locus YLR085C, strain ARP6, hits give low values 0.941 | S. cerevisiae deletion strains, locus YLR262C, strain YPT6, hits give low values 0.945 | S. cerevisiae deletion strains, locus YML094W, strain GIM5, hits give low values 0.989 | S. cerevisiae deletion strains, locus YMR219W, strain ESC1, hits give low values 0.974 | S. cerevisiae deletion strains, locus YMR263W, strain SAP30, hits give low values 0.998 | S. cerevisiae deletion strains, locus YMR307W, strain GAS1, hits give low values 1.07 | S. cerevisiae deletion strains, locus YNL128W, strain TEP1, hits give low values 0.993 | S. cerevisiae deletion strains, locus YNL153C, strain GIM3, hits give low values 0.98 | S. cerevisiae deletion strains, locus YNL298W, strain CLA4 (second series), hits give low values 0.968 | S. cerevisiae deletion strains, locus YNL322C, strain KRE1, hits give low values 0.996 | S. cerevisiae deletion strains, locus YNR030W, strain Alg12, hits give low values 1.01 | S. cerevisiae deletion strains, locus YPL055C, strain LGE1, hits give low values 0.999 | S. cerevisiae deletion strains, locus YPL241C, strain CIN2, hits give low values 0.975 | S. cerevisiae deletion strains, locus YPR135W, strain CTF4, hits give low values 0.945 | S. cerevisiae strains, strain wild type, hits give low values 0.948
